From PubChem BioAssay (NCI) come the findings set out here.

Compounds without any hit were thinned out: in the full panel of roughly 83,000, 20% have a hit.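 For each line, cells grew in 96-well plates with the test compound present at a single concentration for 48 hours.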 A number with no mark means an inactive call. Calls of active or inactive are those of the source. How the source made its calls: active means growth percent below 10; inactive means the rest.

What all share (assay): NCI-60 one-dose screen, 48 h (100 = growth as untreated, 0 = no growth, -100 = all killed)
One assay concerns HCT-15 colon. The following applies: 10 µM unless noted.
Another assay concerns HT29 colon. The following applies: 10 µM unless noted.
For the next assay, the system named is SNB-75 CNS. The following applies: 10 µM unless noted.
Another assay deals with SNB-19 CNS. The following applies: 10 µM unless noted.
The next assay deals with U251 CNS. The following applies: 10 µM unless noted.
Another assay relates to PC-3 prostate. The following applies: 10 µM unless noted.
The next assay relates to SK-MEL-5 melanoma. The following applies: 10 µM unless noted.
Another assay deals with UACC-62 melanoma. The conditions noted are these: 10 µM unless noted.
The next assay has as its system LOX IMVI melanoma. The conditions noted are these: 10 µM unless noted.
For the next assay, the system named is SK-MEL-28 melanoma. The conditions noted are these: 10 µM unless noted.
Another assay relates to SK-MEL-2 melanoma. The conditions noted are these: 10 µM.
For a further assay, the system named is EKVX NSCLC. The following applies: 10 µM unless noted.
Another assay concerns SN12C renal. The following applies: 10 µM unless noted.
The subject of the next assay is UO-31 renal. The following applies: 10 µM unless noted.
In a further assay the test system is TK-10 renal. The conditions noted are these: 10 µM unless noted.
Another assay deals with ACHN renal. The conditions noted are these: 10 µM unless noted.
The subject of the next assay is A498 renal. The conditions noted are these: 10 µM unless noted.
The next assay concerns CCRF-CEM leukemia. The following applies: 10 µM unless noted.
Another assay relates to MOLT-4 leukemia. The conditions noted are these: 10 µM unless noted.

`O=C1/C(=C\c2cccc(OCCCCCOc3ccc(Cl)cc3)c2)N=C2SCCCN12`: the growth was 57.7% in the assay on HCT-15 colon; 67.4% in the assay on HT29 colon; 71.3% in the assay with SNB-75 CNS; 75% with SNB-19 CNS; 74.1% with U251 CNS; 28.8% in the assay on PC-3 prostate. In addition, the growth in the assay on SK-MEL-5 melanoma was -6.82% (active); in the assay with UACC-62 melanoma it was 56.6%; in the assay with LOX IMVI melanoma, 67.1%; with SK-MEL-28 melanoma, 58.7%; in the assay on SK-MEL-2 melanoma, 41.2%; in the assay on EKVX NSCLC, 37.2%. Besides, the growth in the assay with SN12C renal is 77.6%; in the assay with UO-31 renal it was 39.4%; in the assay with TK-10 renal, 56.7%; in the assay with ACHN renal it was 49.3%; in the assay on A498 renal it was 39.6%; with CCRF-CEM leukemia, 55.9%. Further, the growth with MOLT-4 leukemia is 36.7%.

Turning to `O=CC(OC(=O)c1ccccc1)C(OC(=O)c1ccccc1)C(COC(c1ccccc1)(c1ccccc1)c1ccccc1)OC(=O)c1ccccc1` (configuration not stated), the growth with HCT-15 colon is 48.8%; in the assay with HT29 colon it was 52.6%; in the assay with SNB-75 CNS, 94%; in the assay on SNB-19 CNS it was 78.8%; in the assay on U251 CNS it was 19%; with PC-3 prostate it was 3.19% (active). Further, the growth was 70.3% in the assay with SK-MEL-5 melanoma; 63.4% with UACC-62 melanoma; 13.8% with LOX IMVI melanoma; 0.343% (active) in the assay on SK-MEL-28 melanoma; 96.7% in the assay with SK-MEL-2 melanoma; 88.8% with EKVX NSCLC. In addition, the growth was 61.8% with SN12C renal; 19.8% in the assay with UO-31 renal; 77.8% in the assay on TK-10 renal; 60% in the assay with ACHN renal; 122% in the assay on A498 renal; -18.6% (active) in the assay on CCRF-CEM leukemia. The growth in the assay with MOLT-4 leukemia is -14.6% (active).

Turning to `CC(C)c1ccc(/C=N/Nc2nc3ccccc3s2)cc1`, the growth in the assay with HCT-15 colon is 83.9%; in the assay on HT29 colon, 78.8%; with SNB-75 CNS, 103%; in the assay on SNB-19 CNS it was 97.7%; with U251 CNS it was 80.8%; in the assay on PC-3 prostate it was 77.9%. In addition, the growth in the assay on SK-MEL-5 melanoma was 91.6%; in the assay on UACC-62 melanoma, 87%; in the assay with LOX IMVI melanoma, 89.1%; with SK-MEL-28 melanoma, 108%; in the assay on SK-MEL-2 melanoma, 106%; in the assay with EKVX NSCLC, 87.2%. Moreover, the growth with SN12C renal was 86.3%; in the assay on UO-31 renal, 57.1%; in the assay on TK-10 renal it was 148%; in the assay with ACHN renal it was 103%; in the assay with A498 renal it was 92.8%; in the assay with CCRF-CEM leukemia, 84.8%. Also, the growth with MOLT-4 leukemia was 70.5%.

For `O=c1nc2c(-c3nc4ccccc4s3)n[nH]n2c2sc3c(c12)CCCC3`, the growth in the assay with HCT-15 colon was 64%; with HT29 colon, 111%; in the assay on SNB-75 CNS, 104%; in the assay with SNB-19 CNS it was 101%; with U251 CNS, 86.5%; in the assay with PC-3 prostate, 79.6%. For the same molecule, the growth was 101% in the assay on SK-MEL-5 melanoma; 92.7% with UACC-62 melanoma; 96.9% in the assay with LOX IMVI melanoma; 114% in the assay on SK-MEL-28 melanoma; 112% in the assay with SK-MEL-2 melanoma; 92% in the assay with EKVX NSCLC. The growth is 97.1% in the assay on SN12C renal; 75.4% in the assay on UO-31 renal; 147% in the assay with TK-10 renal; 105% in the assay with ACHN renal; 103% in the assay on A498 renal; 79.8% with CCRF-CEM leukemia. Further, the growth in the assay on MOLT-4 leukemia is 98.6%.

For `COc1cc(-c2nc(C(=O)NCC(=O)O)nn2-c2ccc(Cl)cc2)cc(OC)c1OC`, the growth in the assay on HCT-15 colon is 102%; with HT29 colon, 106%; in the assay on SNB-75 CNS, 115%; with SNB-19 CNS, 109%; with U251 CNS it was 96.6%; with PC-3 prostate it was 94.3%. Moreover, the growth with SK-MEL-5 melanoma was 98.3%; in the assay on UACC-62 melanoma, 104%; in the assay on LOX IMVI melanoma it was 84.9%; in the assay with SK-MEL-28 melanoma, 104%; with SK-MEL-2 melanoma, 120%; with EKVX NSCLC it was 91.7%. In addition, the growth was 101% in the assay on SN12C renal; 90.5% with UO-31 renal; 117% in the assay on TK-10 renal; 112% with ACHN renal; 107% with A498 renal; 84.2% in the assay on CCRF-CEM leukemia. In the assay on MOLT-4 leukemia, the growth was 100%.

Take `COC(=O)C1=C(C(=O)OC)C23C=C(C)C1C2=C(C)C1(CC1)[C@@](C)(O)C3=O` (some centres not stated): the growth in the assay with HCT-15 colon is 6.97% (active); in the assay with HT29 colon, -0.501% (active); with SNB-75 CNS, -56.5% (active); in the assay on SNB-19 CNS, 7.17% (active); in the assay with U251 CNS, 2.06% (active); with PC-3 prostate it was 11.5%. In addition, the growth in the assay with SK-MEL-5 melanoma is -75.7% (active); in the assay on UACC-62 melanoma, -45.2% (active); in the assay with LOX IMVI melanoma, -14.3% (active); in the assay on SK-MEL-28 melanoma, -22.5% (active); in the assay with SK-MEL-2 melanoma it was -54.6% (active); in the assay on EKVX NSCLC it was -6% (active). For the same molecule, the growth with SN12C renal is 9.49% (active); with UO-31 renal, -28% (active); in the assay on TK-10 renal, -6.99% (active); in the assay with ACHN renal, 3.21% (active); in the assay on A498 renal, -44% (active); with CCRF-CEM leukemia, 66.5%. Further, the growth in the assay on MOLT-4 leukemia is 73.6%.

Regarding `CCCCN1CCCC[C@@H]1C(=O)N[C@H](C(=O)N(C)[C@H](CCc1nc(C(=O)N[C@@H](Cc2ccccc2)C[C@H](C)C(=O)OC)cs1)C(C)C)C(C)C`, the growth in the assay on HCT-15 colon was 59.4%; in the assay on HT29 colon it was 68.9%; in the assay with SNB-75 CNS, 75.2%; in the assay on SNB-19 CNS, 57.9%; in the assay on U251 CNS, 83.8%; in the assay with PC-3 prostate, 35%. Further, the growth in the assay on SK-MEL-5 melanoma was 53.5%; in the assay on UACC-62 melanoma, 43.6%; with LOX IMVI melanoma it was 80%; in the assay on SK-MEL-28 melanoma, 76.4%; in the assay on SK-MEL-2 melanoma, 68.1%; with EKVX NSCLC, 65.8%. The growth is 82.2% in the assay on SN12C renal; 52.3% in the assay on UO-31 renal; 102% in the assay on TK-10 renal; 59.7% in the assay on ACHN renal; 61.2% with A498 renal; 38.8% in the assay with CCRF-CEM leukemia. Also, in the assay on MOLT-4 leukemia, the growth was 35.2%.

Take `O=C(Nc1ccc(C(=O)Nc2ccc(C3=NCCCN3)cc2)cc1)Nc1ccc(C2=NCCCN2)cc1`: the growth was 100% with HCT-15 colon; 92.8% in the assay on HT29 colon; 91% in the assay on SNB-75 CNS; 95.6% with SNB-19 CNS; 84.6% with U251 CNS; 90% with PC-3 prostate. The growth in the assay on SK-MEL-5 melanoma is 54.7%; in the assay with UACC-62 melanoma it was 82.7%; with LOX IMVI melanoma, 85.8%; in the assay with SK-MEL-28 melanoma, 105%; in the assay on SK-MEL-2 melanoma, 62.8%; in the assay with EKVX NSCLC it was 61.4%. The growth in the assay with SN12C renal is 91.6%; in the assay on UO-31 renal, 82.6%; in the assay with TK-10 renal, 96.7%; in the assay on ACHN renal it was 86%; in the assay on A498 renal it was 119%; in the assay with CCRF-CEM leukemia, 70.9%. For the same molecule, the growth in the assay with MOLT-4 leukemia was 81.5%.
